A selection follows.
aSyn 5UTR act = Activators via SNCA 5'UTR binding, MLPCN; AID 1814, 2009; activity score, % (tested at 7.5 µM), hits read low; 300,000 tested, 7.1% active; alpha-synuclein 5'UTR reporter, activators screen; in the data active means activity score below about -60%
Active calls of the source: *; + = active, no number.

SMILES	aSyn 5UTR act
Cc1nn(-c2ccccc2)c(Cl)c1/C=N/NC(=O)c1[nH]ncc1Br	-66.8*
CCOc1ccc2c(c1)OC(c1ccc(OC)cc1)(C(F)(F)F)NC2=O (configuration not stated)	96.1
COc1cccc(Nc2ncnc3ccccc23)c1	-122.6*
CCCCN(C)C(=S)Nc1ccc2nc(N3CCN(CC)CC3)cc(C)c2c1	-70.2*
CC(C)(C)c1ccc(NC(=O)Nc2ccc(OCC(=O)N3CCOCC3)cc2)cc1	-72.3*
O=C(O)CCc1ccc(S(=O)(=O)Nc2ccccc2C(=O)NCCc2ccccc2)cc1	-117.8*
Cc1nn(C)cc1/C=C/C(=O)c1ccccc1	-110.5*
COc1ccc(Oc2ncnc3sccc23)cc1	-95.1*
O=C(N/N=C/c1cccnc1)c1ccc2c(c1)OCCO2	-82.4*
CCc1nc(SCc2ccc(OCC(C)C)cc2)n[nH]1	-102.1*
COc1ccc(O)c(-c2cc(-c3ccc(F)cc3)n[nH]2)c1	-121.1*
Clc1ccc2[nH]c3c(NCCCN4CCOCC4)ncnc3c2c1	-62.4*
Cc1cc(C(=O)N/N=C/c2ccc(C)o2)c2ccccc2n1	65.5
O=C(Nc1ccc(F)cc1)Oc1ccc[nH]c1=O	-82.4*
O=C(c1cc(-c2ccccc2O)on1)N1CCCCCC1	-140.1*
CCOCC(=O)Nc1nc2ccc(OCC)cc2s1	-73.2*
O=C(Nc1ccc([N+](=O)[O-])cc1)c1cc(Cl)sc1Cl	-75.7*
O=C(Nc1ncccc1O)c1ccc(S(=O)(=O)Nc2ccccc2)cc1	+
COc1cccc(C(=O)Nc2ccc(C3CC3(Cl)Cl)cc2)c1 (configuration not stated)	-169.2*
CCCOc1cccc(C(=O)Nc2ccc3c(c2)OCCO3)c1	-61.8*
COc1cccc2cc(CC(=O)c3cc(C)ccc3C)c(=O)oc12	-116.5*
CCc1ccc2nc(N(CCN(C)C)C(=O)c3ccc4ncsc4c3)sc2c1	-113.7*
CCCOc1ccc(/C=C/C(=O)Nc2ccc([N+](=O)[O-])cc2)cc1	68.0
Cc1ccc(C(=O)Nc2ccc3c(c2)OCO3)o1	-118.0*
O=C(/C=C(/c1ccc(Cl)cc1)n1cncn1)c1ccccc1	-62.3*
SMILES	aSyn 5UTR act
CCc1ccc(-c2nc(CSCC(=O)NCc3ccco3)c(C)o2)cc1	77.4
CC(=O)c1c(C)[nH]c(C(=O)Nc2ccc3c(c2)OCCO3)c1C	-144.1*
O=C(O)c1ccc(N/N=C/C(Br)=C/c2ccccc2)cc1	-242.4*
O=C(NCc1cccs1)c1cc(-c2cccs2)on1	-169.2*
Cc1ccc(NC(=O)Nc2ncccc2C)cc1	-162.9*
CN(C)/C=N/c1sc2c(c1C#N)CCCC2	-80.1*
O=C(c1cccs1)N1CCN(c2ncc(C(F)(F)F)cc2Cl)CC1	-70.8*
CCCCOc1ccc(-n2nc(C)cc2C)nn1	-72.1*
COc1ccc(C2N=C(c3ccccc3)NO2)cc1OC (configuration not stated)	-141.5*
Cc1nc(NC(=O)/C=C/c2ccccc2)sc1C(=O)N(C)C	-165.8*
CC(=O)Nc1cccc(NC(=O)C(=O)c2cn(CC(=O)N3CCCCC3)c3ccccc23)c1	-121.5*
Cc1c(C(=O)Nc2ccccc2F)sc2nc3n(c(=O)c12)CCC3	-111.2*
CSc1ccccc1NC(=O)c1noc2c1CCC2	-103.3*
COc1cccc(N2CCN(C(=O)c3ccc4nc(N5CCCCC5)sc4c3)CC2)c1	-153.0*
Cc1cccnc1Nc1nc(-c2ccc(O)cc2O)cs1	-187.9*
COc1ncccc1-c1nnn(-c2ccccc2Br)n1	-88.4*
Cc1nn(C)c(Sc2ccccn2)c1[N+](=O)[O-]	-86.9*
COc1ccc2[nH]cc(C(=O)CN3CCC(C)CC3)c2c1	-176.9*
CN(CCCC(=O)O)c1ccc(N=Nc2ccc([N+](=O)[O-])cc2)cc1	-65.4*
Oc1c(C=Nc2ccccc2Cl)[nH]c2ccccc12	-101.3*
Cc1cccc(C(=O)NC(=O)Nc2c(C)cc(C)nc2C)c1	-147.5*
CCc1ccc(NC(=O)c2cc(C(C)C)on2)cc1	-102.5*
O=C(O)c1ccc(NC(=S)NC2CCCCC2)cc1	-65.4*
Cc1cccn2c(=O)c3cc(C(=O)NCc4ccco4)c(=N)n(C4CCCCC4)c3nc12	-68.7*
COc1ccc(C(=O)C[n+]2ccccc2/C=N/O)cc1	-81.5*
SMILES	aSyn 5UTR act
CN(C)CCCNC(=S)NCC(c1ccc(Cl)cc1Cl)c1c[nH]c2ccccc12 (configuration not stated)	110.6
CCC(=O)Nc1nc(-c2ccc3c(c2)OCCO3)cs1	-136.3*
COC(=O)c1ccc(N2CCN(C)CC2)c(NC(=O)COc2ccc(OC)cc2)c1	-67.9*
CCOc1ccc(C(=O)Nc2cc(C)ccn2)cc1	65.5
CCN1/C(=C/C=C/c2oc3ccc4ccccc4c3[n+]2CC)Oc2ccc3ccccc3c21	92.5
CCOC(=O)c1sc(NC(=O)CSc2nc3c(cc2C#N)CCCCCC3)c(C#N)c1C	-74.0*
CN(C)c1ccc(C(=O)/C=C/c2cccnc2)cc1	-167.3*
C/C(=N\Nc1nc2c(s1)CCCC2)c1ccccc1	-178.1*
c1ccc2c(c1)CCN(c1nc3cc4c(cc3s1)OCO4)C2	-121.9*
CCc1nc2oc3ccccc3c(=O)c2cc1C(=O)OC	-155.9*

Screening results deposited in PubChem by Broad Institute.
